Data on six compounds can be found in PubChem BioAssay (NCI).

The nature of assay [1]: NCI Yeast Anticancer Drug Screen. Data for the rad50 strain (AID 155).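 Further: 0% = growth of vehicle-only cultures of the same strain.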 The settings on record: S. cerevisiae rad50 strain growth inhibition, hits give high values. An outline of the steps: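 Genetically altered yeast (DNA repair pathway); compound treatment; growth inhibition vs vehicle ctrl.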
Assay [2] is described as follows: NCI Yeast Anticancer Drug Screen. Data for the sgs1 mgt1 strain (AID 161).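 Further: 0% = growth of cultures given vehicle only.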 The settings on record: S. cerevisiae sgs1 mgt1 strain, hits give high values. Put shortly:
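Growth of a repair-deficient yeast mutant was monitored after compound treatment and expressed as inhibition relative to vehicle-treated cultures.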

Assay [3] is described as follows: NCI Yeast Anticancer Drug Screen. Data for the cln2 rad14 strain (AID 165).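 Further: 0% = growth equal to vehicle treated cultures.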 The settings on record: S. cerevisiae cln2 rad14 strain, hits give high values. An outline of the steps: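 Relative to vehicle controls, growth inhibition of compound-treated cln2 rad14 yeast was recorded.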
The nature of assay [4]: NCI Yeast Anticancer Drug Screen. Data for the bub3 strain (AID 167). The settings on record: S. cerevisiae bub3 mutant strain, hits give high values. An outline of the steps: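 Yeast carrying a defined mutation is treated with each compound, and growth is compared with that of vehicle-exposed cells to give inhibition.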
Assay [5] in a line: NCI Yeast Anticancer Drug Screen. Data for the mlh1 rad18 strain (AID 175). The settings on record: S. cerevisiae mlh1 rad18 strain growth inhibition, hits give high values. Put shortly:
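Test agents were incubated with a yeast strain of defined genotype (DNA damage repair defect). Inhibition of growth was derived by comparison with vehicle-exposed cultures.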

Assay [6] can be described thus: NCI Yeast Anticancer Drug Screen. Data for the mec2-1 strain (AID 157). The settings on record: S. cerevisiae mec2-1 strain, hits give high values. An outline of the steps: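 Readout is yeast growth inhibition, normalised to vehicle-treated controls, in the mec2-1 strain exposed to compound.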
The mark [7] stands for this setting: at 5.0 µM (retest, dose inferred, filed as 0.5).
Setting [8] is: at 50.0 µM (retest, dose inferred, filed as 5.0).

About 79,000 compounds went through this panel and 15% of them were active in at least one assay; those are over-represented in the sample as a whole. Values without a mark were called inactive. Active and inactive are the calls of the source. No stated cut-off is given here; in the data, active means growth inhibition above about 70%; inactive means the rest.

With `O=C1C(Cl)=C(N2CCN(c3ccccn3)CC2)C(=O)c2ncccc21`, the growth inhibition is 40% in assay [1] (setting [7]); 94% (active) in assay [1] (setting [8]); 85.3% (active) in assay [1] (at 50.0 µM); 23% in assay [2] (setting [7]); 97% (active) in assay [2] (setting [8]); 91% (active) in assay [2] (at 50.0 µM). The growth inhibition in assay [3] (setting [7]) was 10%; in assay [3] (setting [8]) it was 96% (active); in assay [3] (at 50.0 µM), 89.4% (active); in assay [4] (setting [7]), 50%; in assay [4] (setting [8]) it was 98% (active); in assay [4] (at 50.0 µM), 88.6% (active). In addition, the growth inhibition in assay [5] (setting [7]) is 34%; in assay [5] (setting [8]), 97% (active); in assay [5] (at 50.0 µM), 89.1% (active).

With `CN1c2ccccc2Sc2c1n[nH]c2-c1ccccc1`, the growth inhibition in assay [1] (setting [7]) was -1%; in assay [1] (setting [8]), 64%; in assay [6] (setting [7]), -3%; in assay [6] (setting [8]), 79% (active); in assay [6] (at 50.0 µM) it was 96.1% (active); in assay [2] (setting [7]), 0%. Further, the growth inhibition is 79% (active) in assay [2] (setting [8]); 98.8% (active) in assay [2] (at 50.0 µM); 2% in assay [3] (setting [7]); 68% in assay [3] (setting [8]); 98% (active) in assay [3] (at 50.0 µM); -1% in assay [4] (setting [7]). Also, the growth inhibition is 95% (active) in assay [4] (setting [8]); 99% (active) in assay [4] (at 50.0 µM); -4% in assay [5] (setting [7]); 91% (active) in assay [5] (setting [8]); 98.8% (active) in assay [5] (at 50.0 µM).

Turning to `COC1/C=C\OC2(C)Oc3c(C)c(O)c4c(O)c(c5[nH]c(-c6ccccc6)nc5c4c3C2=O)NC(=O)/C(C)=C\C=C\C(C)C(O)C(C)C(O)C(C)C(OC(C)=O)C1C` (configuration not stated), the growth inhibition is 29% in assay [1] (setting [7]); 84% (active) in assay [1] (setting [8]); 88.5% (active) in assay [1] (at 50.0 µM); 30% in assay [6] (setting [7]); 94% (active) in assay [6] (setting [8]); 91.1% (active) in assay [6] (at 50.0 µM). For the same compound, the growth inhibition in assay [2] (setting [7]) is 20%; in assay [2] (setting [8]), 88% (active); in assay [2] (at 50.0 µM), 91.7% (active); in assay [4] (setting [7]), 14%; in assay [4] (setting [8]), 89% (active); in assay [4] (at 50.0 µM), 88.6% (active). Further, the growth inhibition in assay [5] (setting [7]) was 19%; in assay [5] (setting [8]), 94% (active); in assay [5] (at 50.0 µM), 90% (active).

As to `CN(C)CC[N+](C)(C)Cc1ccc(C[N+](C)(C)CC[N+](C)(C)Cc2ccc(CCl)cc2)cc1`, the growth inhibition in assay [1] (setting [7]) is 0%; in assay [1] (setting [8]) it was 0%; in assay [1] (at 50.0 µM), 99% (active); in assay [6] (setting [7]), -39%; in assay [6] (setting [8]), -1%; in assay [6] (at 50.0 µM), 98% (active). Besides, the growth inhibition in assay [2] (setting [7]) was -1%; in assay [2] (setting [8]), 2%; in assay [2] (at 50.0 µM), 97.9% (active); in assay [4] (setting [7]), -6%; in assay [4] (setting [8]), 2%; in assay [4] (at 50.0 µM), 97.8% (active). Further, the growth inhibition in assay [5] (setting [7]) was -1%; in assay [5] (setting [8]) it was -1%; in assay [5] (at 50.0 µM) it was 98.7% (active).

For the compound `O=C(O)CCC12CCCCC1=NC1(CCCCC1)NC2=O` (configuration not stated), the growth inhibition is 2% in assay [1] (setting [7]); 6% in assay [1] (setting [8]); 10.6% in assay [1] (at 50.0 µM); 3% in assay [2] (setting [7]); 4% in assay [2] (setting [8]); 72.7% (active) in assay [2] (at 50.0 µM). Besides, the growth inhibition was 4% in assay [3] (setting [7]); 3% in assay [3] (setting [8]); 18.1% in assay [3] (at 50.0 µM); 1% in assay [4] (setting [7]); 2% in assay [4] (setting [8]); 67% in assay [4] (at 50.0 µM). Besides, the figures for the growth inhibition in assay [5] (setting [7]), in assay [5] (setting [8]) and in assay [5] (at 50.0 µM) were 1%, 7% and 55.6%, respectively.

Turning to `Cc1cc(N=Nc2ccccc2C)c(N)cc1N`, the growth inhibition in assay [1] (setting [7]) was -12%; in assay [1] (setting [8]), 56%; in assay [1] (at 50.0 µM) it was 99.2% (active); in assay [2] (setting [7]), 4%; in assay [2] (setting [8]), 90% (active); in assay [2] (at 50.0 µM), 99.5% (active). Moreover, the growth inhibition in assay [3] (setting [7]) was -27%; in assay [3] (setting [8]), 40%; in assay [3] (at 50.0 µM), 98.3% (active); in assay [4] (setting [7]), -14%; in assay [4] (setting [8]), 86% (active); in assay [4] (at 50.0 µM) it was 99.3% (active). Further, the growth inhibition is -13% in assay [5] (setting [7]), 90% (active) in assay [5] (setting [8]) and 99.5% (active) in assay [5] (at 50.0 µM).
